Assay results reported in PubChem BioAssay AID887 (National Center for Advancing Translational Sciences (NCATS), 2007).
“And” between values parts separate entries of the source, which are not always exact repeats. Identical values can stand only once. In all, about 74,000 compounds went through this assay and about 1,100 (1.5%) were called active. A call without a number means that no potency is given here. Not shown: some 5% with an inconclusive outcome. Calls come from the whole dose curve; as a rule, active = well fitted inhibition curve with a large enough effect; inconclusive = small, poorly fitted or top-dose-only effect; inactive = no such curve, though single readings can be large or run the other way. The sample as a whole holds a higher share of actives than the screen did.

These molecules were tested against Polyunsaturated fatty acid lipoxygenase ALOX15 (Homo sapiens) (UniProt P16050) (assay: qHTS Assay for Inhibitors of 15-hLO (15-human lipoxygenase)). Details: purified 15hLO-1, xylenol orange hydroperoxide absorbance; series mostly up to 57.1 µM.
Chain of Polyunsaturated fatty acid lipoxygenase ALOX15 (Homo sapiens) (P16050 whole entry, looked up): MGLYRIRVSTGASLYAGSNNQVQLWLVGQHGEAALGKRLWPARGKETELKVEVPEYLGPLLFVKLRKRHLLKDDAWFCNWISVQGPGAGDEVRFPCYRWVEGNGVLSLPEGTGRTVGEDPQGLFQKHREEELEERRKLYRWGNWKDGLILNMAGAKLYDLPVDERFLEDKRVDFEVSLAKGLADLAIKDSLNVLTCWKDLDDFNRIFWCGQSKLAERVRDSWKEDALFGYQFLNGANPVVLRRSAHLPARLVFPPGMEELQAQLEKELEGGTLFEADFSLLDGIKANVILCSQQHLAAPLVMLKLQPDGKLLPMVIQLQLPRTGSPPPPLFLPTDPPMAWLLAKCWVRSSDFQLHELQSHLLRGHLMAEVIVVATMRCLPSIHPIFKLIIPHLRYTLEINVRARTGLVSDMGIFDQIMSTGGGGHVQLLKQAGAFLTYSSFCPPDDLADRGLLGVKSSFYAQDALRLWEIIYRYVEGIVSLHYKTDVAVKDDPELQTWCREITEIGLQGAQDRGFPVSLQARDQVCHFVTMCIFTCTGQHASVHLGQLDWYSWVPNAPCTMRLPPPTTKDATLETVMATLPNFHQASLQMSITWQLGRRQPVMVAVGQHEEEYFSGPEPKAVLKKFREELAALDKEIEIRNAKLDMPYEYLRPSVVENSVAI
Excerpt: Assay Overview: NIH Molecular Libraries Screening Centers Network [MLSCN] NIH Chemical Genomics Center [NCGC] MLSCN Grant: MH081283-01A1 PI Name: Holman, T.R., University of California, Santa Cruz Human lipoxygenase 15hLO-1 is a member of the closely related lipoxygenase family of enzymes which catalyze the site-specific oxidation of arachidonic acid to various hormone precursor molecules and as such is a candidate for drug development in a variety of disease areas, such as cancer and inflammation. Inhibition of 15hLO-1 activity was screened by utilizing arachidonic acid as a substrate. The extent of hydroperoxide product formation was measured by a secondary chromogenic reaction in which xylenol orange (XO, Sigma-Aldrich, cat. number 39,818-7) reacts with the ferric ions produced from the reaction between the hydroperoxide and ferrous ions. The Fe(III)-XO complex is characterized with red-shifted absorbance at 560 nm. A purified preparation of human 15hLO-1 was supplied by Professor Ted Holman, University of California, Santa Cruz.
Assay Protocol: Buffer: 25 mM Hepes pH 7.5, 0.01% Triton X-100. Reagents/Controls: Buffer in columns 3 and 4 as negative control (no enzyme). Substrate solution: 50 uM arachidonic acid (Sigma-Aldrich, St. Louis, MO) final concentration dispensed throughout the plate. Enzyme: 40 nM 15hLO-1 final concentration in columns 1, 2, 5-48. Column 1 is neutral (100% activity). Column 2 contained pin-transferred titration of NDGA (nordihidroguaiaretic acid, Sigma-Aldrich, N 5023, top concentration 10 mM in DMSO, then 1:2 dilution in duplicate). (Dilution factor: 23 nL into 4 uL.) Chromogenic detection reagent (divalent iron/xylenol orange, Fe-XO): 200 uM xylenol orange plus 300 uM ferrous ammonium sulfate prepared freshly in 50 mM sulfuric acid. Assay Steps: Three uL of enzyme were dispensed to 1536-well Greiner black clear bottom plates. Compounds and controls (23 nL) were transferred via Kalypsys PinTool. The plates were incubated for 15 min at room temperature, and then 1 uL of substrate solution was added to start the reaction. After room temperature incubation for 6 minutes, 4 uL of Fe-XO solution was added to each well followed by a short spin (1000 rpm, 15 sec) and the plates were then incubated for 30 min. The absorbance at 405 and 573 nm were measured using ViewLux (Perkin-Elmer) High-throughput CCD imager and absorbance protocol settings. The 573-to-405 absorbance ratio was used to compute reaction progress.
Note: nearly all actives have a fitted effect of over 55% in size.
Potency is the fitted concentration of half-maximal effect.

**Q.** With `C=C1C([C@@]2(C)C(OC(C)=O)CC(=O)O[C@@](C)(COC(C)=O)C2CC(=O)OC)C(OC=O)C(OC(=O)C(O)C(C)CC)[C@]2(C)C(c3ccoc3)CC(=O)C12O` (some centres not stated) as the molecule, how does the activity change, negative = inhibition read?
**A.** The activity change, negative = inhibition was “inactive”.

**Q.** With `c1ccc(CSc2nnc(-c3ccco3)n2Cc2ccccc2)cc1` as the molecule, how does the activity change, negative = inhibition read?
**A.** Its activity change, negative = inhibition is “inactive”.

**Q.** With `CN1CCc2nc(-c3ccccc3)c(-c3ccccc3)cc2C1` as the molecule, how does the activity change, negative = inhibition read?
**A.** Its activity change, negative = inhibition is 3.18% [at 11.4 µM] (inactive).

**Q.** With `CCCNC(=O)OC[C@@H]1O[C@H](c2ccccc2)C=C[C@@H]1Oc1ccc(OC)cc1` as the molecule, how does the activity change, negative = inhibition read?
**A.** The activity change, negative = inhibition was 6.55% [at 11.4 µM] (inactive).

**Q.** `Cc1ccc(-c2nc(CS(=O)CC(=O)N3CCN(c4ncccn4)CC3)c(C)o2)cc1` (configuration not stated) was tested. Which activity change, negative = inhibition did it give?
**A.** The activity change, negative = inhibition was “inactive”.

**Q.** For `Cc1cc(C(=O)Nc2c(C)n(C)n(-c3ccccc3)c2=O)cs1`, which Potency is on record?
**A.** Its Potency is 1.58 µM (active).

**Q.** How did the activity change, negative = inhibition turn out when `CO[C@H]1COC(=O)[C@@H](OCc2ccccc2)/C=C\[C@H](C)[C@@H](OC)COC(=O)[C@H](OCc2ccccc2)/C=C\[C@@H]1C` was run?
**A.** Its activity change, negative = inhibition is -2.96% [at 11.4 µM] (inactive).

**Q.** For `Cc1cc(C)cc(N(C(C)C(=O)Nc2c(C)n(C)n(-c3ccccc3)c2=O)S(C)(=O)=O)c1` (configuration not stated), which activity change, negative = inhibition is on record?
**A.** The activity change, negative = inhibition was “inactive”.

**Q.** How did the activity change, negative = inhibition turn out when `COc1c(C)cccc1C(=O)Nc1cc(Cl)ccc1N1CCOCC1` was run?
**A.** Its activity change, negative = inhibition is “inactive”.

**Q.** For `COc1ccc2[nH]c(=O)c(CN(Cc3nnnn3CCc3ccccc3)CC3CCCO3)cc2c1` (configuration not stated), which Potency is on record?
**A.** The Potency was 1.26 µM (active).

**Q.** `Cc1cccn2c(=O)c3cc(C(=O)NCc4ccccn4)n(C)c3nc12` was tested. Which activity change, negative = inhibition did it give?
**A.** Its activity change, negative = inhibition is “inactive”.

**Q.** `CC1CCc2c(sc3c2C2=NS(=O)(=O)CCN2C=N3)C1` (configuration not stated) was tested. Which activity change, negative = inhibition did it give?
**A.** The activity change, negative = inhibition was “inactive”.

**Q.** Which activity change, negative = inhibition does the source give for `CO[C@@H]1COC(=O)C/C=C\[C@H](C)[C@@H](NS(=O)(=O)c2ccc(C)cc2)COC(=O)C/C=C\[C@@H]1C` here?
**A.** Its activity change, negative = inhibition is 7.8% [at 11.4 µM] (inactive) and 8.79% [at 11.4 µM] (inactive).

**Q.** For `Cc1ccc2c(c1)C(O)(CC(=O)c1cccnc1)C(=O)N2` (configuration not stated), which activity change, negative = inhibition is on record?
**A.** Its activity change, negative = inhibition is “inactive”.

**Q.** For `O=C(OCc1cc2ccccc2[nH]c1=O)c1cccnc1`, which activity change, negative = inhibition is on record?
**A.** The activity change, negative = inhibition was “inactive”.

**Q.** With `CC(C)C(c1nnnn1CCc1ccccc1)N1CCN(C(=O)c2ccco2)CC1` (configuration not stated) as the molecule, how does the activity change, negative = inhibition read?
**A.** Its activity change, negative = inhibition is “inactive”.

**Q.** For `O=C(CSc1nnc2scc(-c3ccc(F)cc3)n12)NCc1ccco1`, which activity change, negative = inhibition is on record?
**A.** Its activity change, negative = inhibition is “inactive”.

**Q.** For `C/C=C(/C)C(=O)OC1Cc2c(ccc3ccc(=O)oc23)OC1(C)C` (configuration not stated), which activity change, negative = inhibition is on record?
**A.** Its activity change, negative = inhibition is “inactive”.

**Q.** `CC1OC(OCC2OC(Oc3c(-c4ccc(O)c(O)c4)oc4cc(O)cc(O)c4c3=O)C(O)C(O)C2O)[C@@H](O)C(O)C1O` (some centres not stated) was tested. Which activity change, negative = inhibition did it give?
**A.** The activity change, negative = inhibition was “inactive”.

**Q.** How did the activity change, negative = inhibition turn out when `COc1cccc([C@H]2Oc3ccc(OC)cc3/C(=N\OCC[C@@H]3C=C[C@H](OC(C)=O)[C@H](COC(C)=O)O3)[C@@H]2O)c1` was run?
**A.** The activity change, negative = inhibition was 7.41% [at 11.4 µM] (inactive).

**Q.** With `CCn1c(SCC(=O)Nc2nc3ccc(OC)cc3s2)nnc1-c1ccoc1C` as the molecule, how does the activity change, negative = inhibition read?
**A.** Its activity change, negative = inhibition is “inactive”.

**Q.** Which activity change, negative = inhibition does the source give for `CC1(C)SC2C(NC(=O)COc3ccccc3)C(=O)N2C1C(=O)O` (configuration not stated) here?
**A.** The activity change, negative = inhibition was “inactive”.

**Q.** How did the Potency turn out when `O=C(Nc1cc(N2CCOCC2)ncn1)NC1(C(F)(F)F)Oc2ccc(Cl)cc2O1` (configuration not stated) was run?
**A.** The Potency was 5.01 µM (active).

**Q.** With `CC(C)CO/N=C1/C[C@@H](O)[C@@H](O)[C@@H]2[C@@H]3C(=O)N(C[C@@H]4CCCO4)C(=O)[C@H]3CC[C@@H]12` as the molecule, how does the activity change, negative = inhibition read?
**A.** Its activity change, negative = inhibition is 9.84% [at 11.4 µM] (inactive).

**Q.** Which activity change, negative = inhibition does the source give for `O=C(O)C(O)[C@@](O)(Cc1ccc(O)cc1)C(=O)O` (some centres not stated) here?
**A.** Its activity change, negative = inhibition is “inactive”.

**Q.** With `Cc1cccc2c3c(ccc12)C1=C(C(=O)C3=O)C(C)CO1` (configuration not stated) as the molecule, how does the activity change, negative = inhibition read?
**A.** Its activity change, negative = inhibition is “inactive”.

**Q.** Which activity change, negative = inhibition does the source give for `CC(=O)OC1CCC2(O)CC1(C)CCC1C2CC1(C)C` (configuration not stated) here?
**A.** The activity change, negative = inhibition was “inactive”.

**Q.** Which activity change, negative = inhibition does the source give for `CC(C)C(N)C(=O)OCCOCn1cnc2c(=O)[nH]c(N)nc21` (configuration not stated) here?
**A.** Its activity change, negative = inhibition is “inactive”.

**Q.** `O=C(CSc1nc2[nH]ncc2c(=O)n1-c1ccccc1)N1CCCc2ccccc21` was tested. Which Potency did it give?
**A.** Its Potency is 15.8 µM (active).

**Q.** Which activity change, negative = inhibition does the source give for `COc1ccc(CCC(=O)c2c(O)cc(OC3OC(CO)C(O)C(O)C3O[C@@H]3OC(C)C(O)C(O)C3O)cc2O)cc1O` (some centres not stated) here?
**A.** Its activity change, negative = inhibition is “inactive”.

**Q.** For `O=C1OC(C(O)CO)C(O)=C1O` (configuration not stated), which activity change, negative = inhibition is on record?
**A.** Its activity change, negative = inhibition is “inactive”.

**Q.** For `CCCc1[nH]nc2c1C(c1ccc(OC(=O)c3ccco3)cc1)C(C#N)=C(N)O2` (configuration not stated), which activity change, negative = inhibition is on record?
**A.** Its activity change, negative = inhibition is “inactive”.

**Q.** How did the activity change, negative = inhibition turn out when `COc1ccc(C(=O)NC(=O)CSc2nnc(-c3ccco3)n2-c2ccccc2)cc1` was run?
**A.** Its activity change, negative = inhibition is “inactive”.

**Q.** Which activity change, negative = inhibition does the source give for `Nc1cc(=O)nc(SCc2ccccc2)n1Cc1ccco1` here?
**A.** Its activity change, negative = inhibition is “inactive”.

**Q.** Which activity change, negative = inhibition does the source give for `Nc1nc2nc(Cl)[nH]c2c(=O)[nH]1` here?
**A.** Its activity change, negative = inhibition is “inactive”.

**Q.** `CCCCc1nc2ccccc2c(NC(=O)CN2CCN(C)CC2)c1CCC` was tested. Which Potency did it give?
**A.** Its Potency is 15.8 µM (active).

**Q.** For `Cc1ccnc(N2CCC(C(=O)NC3CCCCCC3)CC2)n1`, which activity change, negative = inhibition is on record?
**A.** Its activity change, negative = inhibition is “inactive”.

**Q.** With `COc1ccc(/C=C/NC(=O)Cc2ccc(OC)c(OC)c2)cc1` as the molecule, how does the activity change, negative = inhibition read?
**A.** Its activity change, negative = inhibition is 4.24% [at 11.4 µM] (inactive) and -3.82% [at 11.4 µM] (inactive).

**Q.** For `C=C(C)C1CC=C(CO)CC1` (configuration not stated), which Potency is on record?
**A.** Its Potency is 12.6 µM (active).

**Q.** With `CC(=O)OCC(=O)C1CCC2C3CCC4=CC(=O)CC[C@@]4(C)C3CC[C@]12C` (some centres not stated) as the molecule, how does the activity change, negative = inhibition read?
**A.** The activity change, negative = inhibition was “inactive”.

**Q.** How did the activity change, negative = inhibition turn out when `CC(=O)OCC1OC(C#Cc2ccccc2Cl)C=CC1OC(C)=O` (configuration not stated) was run?
**A.** Its activity change, negative = inhibition is -0.11% [at 11.4 µM] (inactive).

**Q.** Which activity change, negative = inhibition does the source give for `CCC1(C)CC(=O)NC1=O` (configuration not stated) here?
**A.** The activity change, negative = inhibition was “inactive”.
